# Where “and” joins values, the source holds several entries; their conditions need not be identical. Equal entries are not always repeated. Inconclusive results are not listed. Entries that show only a call come without a potency. The source holds several records for some structures; these can differ, active in one and inactive in another. Calls of active or inactive are those of the source. Unless noted, calls come from the whole dose curve; as a rule, active = well fitted curve in the direction sought with a large enough effect in the repeat runs; inconclusive = weak or mixed curves; inactive = no such curve, though single readings can be large; an effect the other way counts as inactive or inconclusive.
# How the values were obtained:
# [1] = qHTS assay to identify small molecule antagonists of the retinoid-related orphan receptor gamma (ROR-gamma) signaling pathway - cell viability counter screen (AID 1159520); note: nearly all actives have a fitted effect of over 50% in size; note: potency is the fitted concentration of half-maximal effect
# How it was run: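 Tet-on ROR gamma CHO cells were given compounds for 2 hr, then doxycycline hyclate at 1 uM final, and incubated 16 hr at 37 C. Viability was measured as ATP content by CellTiter-Glo luminescence.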
# [2] = biological target: Nuclear receptor ROR-gamma (Homo sapiens) (UniProt P51449); test: qHTS assay to identify small molecule antagonists of the retinoid-related orphan receptor gamma (ROR-gamma) signaling pathway (AID 1159521; note: nearly all actives have a fitted effect of over 50% in size; note: potency is the fitted concentration of half-maximal effect;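 for activity change, negative = inhibition: CHO cells with doxycycline inducible ROR-gamma driving an RORE luciferase reporter; top concentration of the series differs between compounds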)
# How it was run: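 CHO Tet-on RORγ, RORE-luc reporter. Cpd 2 h pre-incubation, then dox hyclate 1 uM final, 16 h, 37 C/5% CO2. ONE-Glo luminescence; decrease = antagonist.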
# [3] = qHTS assay to identify small molecule agonists of the AP-1 signaling pathway - cell viability counter screen (AID 1159525; calls by dose curve; note: nearly all actives have a fitted effect of over 55% in size; note: potency is the fitted concentration of half-maximal effect)
# How it was run: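 AP-1-bla ME-180 cells in Opti-MEM with 0.5% dialyzed FBS, compound exposure 5 h at 37 C in 15-point titration. Viability read in the same wells as ATP content by CellTiter-Glo luminescence, normalised to tetra-n-octylammonium bromide and DMSO controls.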
# [4] = qHTS assay to identify small molecule agonists of the AP-1 signaling pathway (AID 1159526; calls by dose curve)
# [5] = biological target: Retinoic acid receptor RXR-alpha (Homo sapiens) (UniProt P19793); test: qHTS assay to identify small molecule agonists of the RXR signaling pathway (AID 1159527; calls by dose curve; note: nearly all actives have a fitted effect of over 35% in size)
# How it was run: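 Read-out: beta-lactamase FRET ratio (405 nm excitation, 460 and 530 nm emission) after 2 hr substrate loading at room temperature. Cells were RXR-alpha-UAS-bla HEK 293T treated with compounds for 16 hr in 2% charcoal-stripped FBS medium.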
# [6] = qHTS assay to identify small molecule agonists of the RXR signaling pathway - cell viability counter screen (AID 1159529); note: nearly all actives have a fitted effect of over 50% in size; note: potency is the fitted concentration of half-maximal effect; for activity change, negative = cytotoxicity: series mostly up to about 77 µM
# How it was run: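 HEK 293T RXRa-bla cells, 2% CS-FBS; 5 h settle; cpd 16 h 37 C, 5% CO2; CellTiter-Glo 30 min RT, luminescence. Tetraoctyl ammonium bromide as positive control.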
# [7] = qHTS assay to identify small molecule agonists of the vitamin D receptor (VDR) signaling pathway - cell viability counter screen (AID 743224); note: nearly all actives have a fitted effect of over 50% in size; note: potency is the fitted concentration of half-maximal effect; for activity change, negative = cytotoxicity: series mostly up to about 63 µM
# How it was run: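 Viability is measured in the same wells as the VDR-bla reporter assay: after 16 h compound treatment and 2 h substrate loading, CellTiter-Glo is added and luminescence read 30 min later.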
# [8] = qHTS assay to identify small molecule antagonists of the vitamin D receptor (VDR) signaling pathway - cell viability counter screen (AID 743225); note: nearly all actives have a fitted effect of over 50% in size; note: potency is the fitted concentration of half-maximal effect
# How it was run: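 Read-out: CellTiter-Glo luminescence measured 30 min after reagent addition at room temperature. Cells were VDR-bla HEK 293T exposed 16 h at 37C, 5% CO2, to compound with 3 nM final calcitriol agonist.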
# Chain of Retinoic acid receptor RXR-alpha (Homo sapiens) (P19793 whole entry, looked up): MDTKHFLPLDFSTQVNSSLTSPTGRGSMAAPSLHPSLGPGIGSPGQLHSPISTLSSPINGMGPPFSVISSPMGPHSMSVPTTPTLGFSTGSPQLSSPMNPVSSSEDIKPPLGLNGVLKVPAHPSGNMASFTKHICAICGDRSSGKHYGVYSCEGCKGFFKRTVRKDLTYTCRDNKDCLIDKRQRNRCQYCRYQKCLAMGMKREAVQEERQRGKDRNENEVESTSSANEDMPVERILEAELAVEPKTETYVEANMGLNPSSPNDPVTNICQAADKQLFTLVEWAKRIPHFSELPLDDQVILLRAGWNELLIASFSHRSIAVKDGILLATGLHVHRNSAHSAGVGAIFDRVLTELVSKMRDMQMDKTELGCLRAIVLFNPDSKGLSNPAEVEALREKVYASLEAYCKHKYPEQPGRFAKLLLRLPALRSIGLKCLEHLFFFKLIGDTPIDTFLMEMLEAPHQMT
compound,measurement,setting,value
CCOC(/C=C(\C)CCC=C(C)C)OCC,Potency,[1],inactive
same,Potency,[2],inactive
same,Potency,[3],inactive
same,Potency,[4],inactive
same,Potency,[5],inactive
same,Potency,[6],inactive
O=c1cccc[nH]1,Potency,[1],inactive
same,Potency,[2],inactive
same,Potency,[3],inactive
same,Potency,[4],inactive
same,Potency,[5],inactive
same,Potency,[6],inactive
OCCCCl,Potency,[1],inactive
same,Potency,[2],inactive
same,Potency,[3],inactive
same,Potency,[4],inactive
same,Potency,[5],inactive
same,Potency,[6],inactive
C=C/C=C/C=C/CCCCC,"activity, negative = cytotoxicity",[1],-9.56% [at 19 µM] (inactive)
same,"activity change, negative = inhibition",[2],-0.464% [at 19 µM] (inactive)
same,"viability change, negative = cytotoxic",[3],1.06% [at 15.8 µM] (inactive)
same,activation,[4],2.42% [at 15.8 µM] (inactive)
same,activation,[5],-4.02% [at 15.8 µM] (inactive)
same,"activity change, negative = cytotoxicity",[6],-9.45% [at 15.8 µM] (inactive)
CCc1c(C(=O)O)c(=O)cnn1-c1ccc(Cl)cc1,Potency,[1],inactive
same,Potency,[2],inactive
same,Potency,[3],inactive
same,Potency,[4],inactive
same,Potency,[5],inactive
same,Potency,[6],inactive
CC(=O)c1ccccc1N,Potency,[1],inactive
same,Potency,[2],inactive
same,Potency,[3],inactive
same,Potency,[4],inactive
same,Potency,[5],inactive
same,Potency,[6],inactive
CC1=CP(=O)(c2ccccc2)CC1 (stereo not drawn),Potency,[1],inactive
same,Potency,[2],inactive
same,Potency,[3],inactive
same,Potency,[4],inactive
same,Potency,[5],inactive
same,Potency,[6],inactive
CC(=O)O[C@@H]1C[C@@H]2CC[C@@]1(C)C2(C)C,Potency,[1],inactive
same,Potency,[2],inactive
same,Potency,[3],inactive
same,Potency,[4],inactive
same,Potency,[5],inactive
same,Potency,[6],inactive
OCCCS,Potency,[1],inactive
same,Potency,[2],inactive
same,Potency,[3],inactive
same,Potency,[4],inactive
same,Potency,[5],inactive
same,Potency,[6],inactive
C#CC(O)CCC (stereo not drawn),Potency,[1],inactive
same,Potency,[2],inactive
same,Potency,[3],inactive
same,Potency,[4],inactive
same,Potency,[5],inactive
same,Potency,[6],inactive
O=C[C@H](O)[C@H](O)[C@H](O)CO,Potency,[1],inactive
same,Potency,[2],inactive
same,Potency,[3],inactive
same,Potency,[4],inactive
same,Potency,[5],inactive
same,Potency,[6],inactive
CCCCCCCCCCCCOC(=O)c1cc(O)c(O)c(O)c1,Potency,[7],27.4 µM (active) and 21.9 µM (active)
same,Potency,[8],43.5 µM (active) and 24.5 µM (active)
same,Potency,[1],2.42 µM (active) and 4.86 µM (active)
same,Potency,[2],2.16 µM (active) and 2.17 µM (active)
same,Potency,[3],43.5 µM (active) and 38.9 µM (active)
same,Potency,[6],27.4 µM (active) and 34.7 µM (active)
CCCCN(C)C,Potency,[1],inactive
same,Potency,[2],inactive
same,Potency,[3],inactive
same,Potency,[4],inactive
same,Potency,[5],inactive
same,Potency,[6],inactive
C/C=C/C(=O)C1=C(C)CCCC1(C)C,Potency,[1],inactive
same,Potency,[2],inactive
same,Potency,[3],inactive
same,Potency,[4],inactive
same,Potency,[5],inactive
same,Potency,[6],inactive
Cn1cccc1,Potency,[1],inactive
same,Potency,[2],inactive
same,Potency,[3],inactive
same,Potency,[4],inactive
same,Potency,[5],inactive
same,Potency,[6],inactive
CO[Si](CCCNCCNCCN)(OC)OC,Potency,[1],inactive
same,Potency,[2],inactive
same,Potency,[3],inactive
same,Potency,[4],inactive
same,Potency,[5],inactive
same,Potency,[6],inactive
CC1CNCC(C)O1 (stereo not drawn),Potency,[1],inactive
same,Potency,[2],inactive
same,Potency,[3],inactive
same,Potency,[4],inactive
same,Potency,[5],inactive
same,Potency,[6],inactive
CC1=CCC(=O)O1,Potency,[1],inactive
same,Potency,[2],inactive
same,Potency,[3],inactive
same,Potency,[4],inactive
same,Potency,[5],inactive
same,Potency,[6],inactive
CC(C)C(=O)OCc1ccccc1,Potency,[1],inactive
same,Potency,[2],inactive
same,Potency,[3],inactive
same,Potency,[4],inactive
same,Potency,[5],inactive
same,Potency,[6],inactive
CCCCOC(=O)C(C)CC (stereo not drawn),Potency,[7],24.5 µM (active)
same,Potency,[8],inactive
same,Potency,[1],inactive
same,Potency,[2],inactive
same,Potency,[3],inactive
same,Potency,[4],inactive
same,Potency,[5],inactive
same,Potency,[6],inactive
C[Si](C)O[Si](C)C,Potency,[1],inactive
same,Potency,[2],inactive
same,Potency,[4],inactive
same,Potency,[5],inactive
same,Potency,[6],inactive
CCCCCCCC(C)=O,Potency,[1],inactive
same,Potency,[2],inactive
same,Potency,[3],inactive
same,Potency,[4],inactive
same,Potency,[5],inactive
same,Potency,[6],inactive
CCc1cccc(CC)c1NC(=O)C(=O)O,Potency,[1],inactive
same,Potency,[2],inactive
same,Potency,[4],inactive
same,Potency,[5],inactive
same,Potency,[6],inactive
NCCCCCCNCCCCCCN,Potency,[7],inactive
same,Potency,[8],inactive
same,Potency,[1],inactive
same,Potency,[2],inactive
same,Potency,[3],inactive
same,Potency,[4],inactive
same,Potency,[5],inactive
same,Potency,[6],inactive
Clc1ccc(C(c2ccccc2Cl)C(Cl)Cl)cc1 (stereo not drawn),Potency,[7],49 µM (active) and inactive
same,Potency,[8],inactive
same,Potency,[1],inactive
same,Potency,[2],inactive
same,Potency,[3],43.6 µM (active) and 23.9 µM (active)
same,Potency,[6],34.7 µM (active) and 23.9 µM (active)
C=CC(=C)CC/C=C(\C)CCC=C(C)C,"activity, negative = cytotoxicity",[1],3.07% [at 19 µM] (inactive)
same,"activity change, negative = inhibition",[2],0.326% [at 19 µM] (inactive)
same,"viability change, negative = cytotoxic",[3],2.62% [at 15.8 µM] (inactive)
same,activation,[4],-1.16% [at 15.8 µM] (inactive)
same,activation,[5],-18.2% [at 15.8 µM] (inactive)
same,"activity change, negative = cytotoxicity",[6],-8.98% [at 15.8 µM] (inactive)
O=C1OC(=O)c2ccc3c4c(ccc1c24)C(=O)OC3=O,Potency,[1],inactive
same,Potency,[2],inactive
same,Potency,[4],inactive
same,Potency,[5],inactive
same,Potency,[6],inactive
N#CSCSc1nc2ccccc2s1,Potency,[7],12.3 µM (active)
same,Potency,[8],15.5 µM (active)
same,Potency,[1],4.33 µM (active)
same,Potency,[2],13.7 µM (active)
same,Potency,[3],43.6 µM (active)
CCCCCCCC(OC)OC,Potency,[1],inactive
same,Potency,[2],inactive
same,Potency,[4],inactive
same,Potency,[5],inactive
same,Potency,[6],inactive
O=C=NCc1cccc(CN=C=O)c1,"activity, negative = cytotoxicity",[1],5.39% [at 19 µM] (inactive)
same,"activity change, negative = inhibition",[2],-2.4% [at 19 µM] (inactive)
same,"viability change, negative = cytotoxic",[3],-10.1% [at 15.8 µM] (inactive)
same,activation,[4],-14% [at 15.8 µM] (inactive)
same,activation,[5],-0.945% [at 15.8 µM] (inactive)
same,"activity change, negative = cytotoxicity",[6],-2.82% [at 15.8 µM] (inactive)
C=C(C)C(=O)OCCC[Si](Cl)(Cl)Cl,Potency,[7],inactive
same,Potency,[8],inactive
same,Potency,[1],inactive
same,Potency,[2],inactive
same,Potency,[3],inactive
same,Potency,[4],inactive
same,Potency,[5],inactive
same,Potency,[6],inactive
OCCCc1cccnc1,Potency,[1],inactive
same,Potency,[2],inactive
same,Potency,[3],inactive
same,Potency,[4],inactive
same,Potency,[5],inactive
same,Potency,[6],inactive
CCC1CCCCC1,Potency,[1],inactive
same,Potency,[2],inactive
same,Potency,[4],inactive
same,Potency,[5],inactive
same,Potency,[6],inactive

# From PubChem BioAssay (Tox21)
